Measured values published in the supplement of paper PMC4380459.

Tested on: tubulin (bovine brain)
Experiment: tubulin polymerization end-point dOD, fold change relative to DMSO vehicle; higher = more polymerization (stabilization)
Details: 50 µM; 60 min; 37 °C
Method: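 In-vitro tubulin polymerization assay (Cytoskeleton HTS kit) with 4 mg/ml bovine brain tubulin in G-PEM buffer and compound at 50 uM (0.5% DMSO). Turbidity was read at 340 nm every minute for 1 h at 37 C. The end-point change in OD (dOD) was converted to % fold change relative to the DMSO vehicle (0%), and runs were scaled using DMSO and Taxol controls. The paper calls >20% an effect, 20-40% weak and >40% strong; positive values mean stabilization, negative values destabilization. Scale: negative = destabilization.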

| Compound | tubulin polymerization end-point dOD [%] |
| --- | --- |
| Cc1cnc(C(=O)Nc2ncc(Cc3ccc(C)c(Cl)c3)s2)cn1 | -19.2 |
| Cc1ccc(C)c(NC(=O)CSc2nc3ccc(C(C)C)cc3cc2C#N)c1 | -39.1 |
| CCOc1c(Cl)cc(C(=O)N2CCN(c3cccc(C)c3)CC2)cc1OC | -52.8 |
| Cc1cc2nc(-c3ccc(SCC#N)nc3)[nH]c2cc1C | 51.8 |
| COc1cc(-c2onc3ccc(Cl)cc23)cc(OC)c1OC | 95.2 |
| COc1ccc(NC(=O)CSc2nc3cc4c(cc3cc2C#N)OCO4)c(OC)c1 | 23.6 |
| COc1cc(OC)cc(C(=O)N(Cc2ccccc2OC)Cc2cc3c(C)ccc(C)c3[nH]c2=O)c1 | 12.8 |
| COc1cc2c(cc1OC)C(c1cccs1)N(C(=O)Nc1ccc(Cl)cc1)CC2 (stereo not given) | 70.5 |
| Cc1ccc(-c2csc3ncn(CC4CCCCO4)c(=O)c23)cc1 (stereo not given) | -190 |
| COc1ccc2cc(CN(CC3CCCO3)C(=O)Nc3ccc(Cl)cc3)c(=O)[nH]c2c1 (stereo not given) | -0.367 |
| CC(=O)c1c(C)cc(C)c(CSc2nnc(-c3ccc(F)cc3)n2C)c1C | -75.9 |
| CCc1ccccc1NC(=O)CSc1nc2cc3c(cc2cc1C#N)OCCO3 | -23.9 |
| COc1ccc(CCNC(=O)CSc2nc3cc4c(cc3cc2C)OCO4)cc1OC | -49.9 |
| O=C(N/N=C/c1cccs1)c1n[nH]c2c1CCC2 | 12.9 |
| COc1ccc(OC)c(NC(=O)CSc2nc3ccc(OC)cc3cc2C)c1 | -30.7 |
| COc1ccccc1NC(=O)CSc1nnc(-c2cc(OC)c(OC)c(OC)c2)n1C | -33.1 |
| O=C(Nc1ncc(Cc2ccccc2Br)s1)c1cccnc1 | -64.1 |
| O=c1[nH]c(/C=C/c2ccccc2)nc2sc3c(c12)CCCCC3 | 16.8 |
| CC1Oc2nc3ccccc3cc2CN(Cc2ccc(F)cc2)C1=O (stereo not given) | 3.19 |
| Cc1ccc(/C=N/NC(=O)c2c(C)nc3ccc(Cl)cn23)cc1 | -21.2 |

| Compound | tubulin polymerization end-point dOD [%] |
| --- | --- |
| COc1ccc(C2=NOC(=O)/C2=N/Nc2ccc(Cl)cc2)cc1 | 19 |
| Cc1ccc2cc(CN(CC3CCCO3)C(=S)Nc3ccccc3)c(=O)[nH]c2c1 (stereo not given) | 0.1 |
| COc1ccc(/C(C)=N/Nc2cc[nH+]c3cc(Cl)ccc23)cc1OC | 3.81 |
| Cc1cccc(Cc2cnc(NC(=O)c3ccc(Br)cc3)s2)c1 | -17.2 |
| Cc1ccc(C2=NN(C(=O)c3ccncc3)C(c3ccccc3F)C2)cc1 (stereo not given) | -4.53 |
| Cc1ccc2cc(C#N)c(SCC(=O)c3ccccc3)nc2c1 | -46.9 |
| COc1ccc2nc(/C=C/c3cccc(F)c3)sc2c1 | 6.83 |
| O=C(N/N=C/c1ccc2c3c(cccc13)CC2)C1COc2ccccc2O1 (stereo not given) | 28.5 |
| Cc1cc2nc(/C=C/c3cccnc3)sc2cc1C | -34.3 |
| O=C(Nc1ncc(Cc2ccccc2Br)s1)c1cnccn1 | 6.47 |
| O=C1CCCN1c1ccc(S(=O)(=O)Oc2ccc(Cl)cc2)cc1 | -18.4 |
| Clc1ccc2sc(/C=C/c3cccnc3)nc2c1 | 47.1 |
| COc1cccc(N2CCN(C(=O)c3cc(C4CC4)nc4ccccc34)CC2)c1 | -85.1 |
| COc1ccc(Br)cc1-c1nc(CN2C(=O)NC(C)(c3ccccc3)C2=O)cs1 (stereo not given) | 88.8 |
| Cc1ccc2nc(-c3ccc(I)cc3)cn2c1 | 101 |
| C=CCc1ccccc1OCC(=O)N/N=C\c1ccc(Cl)cc1 | -25.9 |
| CCC(C)Cc1c(C)sc2nc(SCc3nnc(C)o3)[nH]c(=O)c12 (stereo not given) | -13.9 |
| Cc1ccccc1NC(=O)CSc1nc2cc3c(cc2cc1C)CCC3 | 69.3 |
| CCS(=O)(=O)N1CCc2cc(C(=O)Cn3cnc4sc(C)c(-c5ccccc5)c4c3=O)ccc21 | 38.3 |
| COc1ccc2cc(CN(Cc3cccs3)C(=O)Nc3ccccc3Cl)c(=O)[nH]c2c1 | -57.2 |
